Pf growth 48h: P. falciparum growth inhibition at 48 hours (one generation). 310,000 compounds, 5.9% hits. Potency, µM (top dose mostly 28.7 µM), without a hit: top-dose activity change, negative = inhibition, usual class: inhibitors. P. falciparum luciferase growth in erythrocytes, 48 h; also: potency is read from the fitted curve at half-maximal effect; % is scaled to controls: 0 for no effect and ±100 for the full control effect
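Luminescence readout; reporter = integrated firefly luciferase in P. falciparum. RBC culture at 2% hematocrit, 0.1% parasitemia final, 37 C/5% CO2; decreased signal taken as growth inhibition.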
NS1 function inh: influenza NS1 inhibition; AID 2326; Potency, µM (doses to about 46.1 µM), inactives show top-dose activity, positive = more growth; 270,000 compounds, 0.4% hits; calls by dose curve; also: potency is read from the fitted curve at half-maximal effect; actives are rising curves; nearly all actives have a fitted effect of over 50% in size
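Recovery from NS1-induced slow growth read by OD600 in budding yeast switched to galactose assay medium (pH 6.0, -URA) at 1:100 dilution. Compound 23 nl per well; the matching strain lacking NS1 serves as control.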
Shiga inhibitor: inhibitors of Shiga toxin in Vero cells; 290,000 compounds, 9.2% hits; AID 2315; Vero cells, Shiga toxin protein synthesis inhibition reporter; inhibition, % at 38.7 µM; in the data active = inhibition mostly above about 28%, no sharp cut-off; inactive = mostly below about 43%; also: 0% is about no effect
Pf growth 96h: P. falciparum growth inhibition at 96 hours. P. falciparum luciferase reporter growth, 96 h. Potency, µM (titrated, usually from 28.7 µM), for the others: at the top dose activity change, negative = inhibition, actives largely listed as inhibitors. 320,000 compounds, 6.9% hits. AID 504834; also: potency is read from the fitted curve at half-maximal effect; % is scaled to controls: 0 for no effect and ±100 for the full control effect
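Two-generation exposure (96 h) targets delayed-death phenotype. Reporter parasites carrying integrated firefly luciferase, in red cells at 2% hematocrit and 0.05% parasitemia final, kept at 37 C, 5% CO2; luminescence loss indicates inhibition.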
SARS PLpro yeast: inhibitors of SARS-CoV papain-like protease in yeast; S. cerevisiae expressing SARS-CoV PLpro, growth rescue; 330,000 compounds, 0.19% hits; Potency, µM (doses to about 32.9 µM), without a hit: top-dose activity, positive = growth rescue, actives largely listed as activators; calls by dose curve; also: potency is read from the fitted curve at half-maximal effect; 0% is about no effect; nearly all actives have a fitted effect of over 55% in size
CHX counter: affects cycloheximide protein synthesis inhibition readout, counter-screen; cell reporter, cycloheximide protein synthesis inhibition counterscreen; max response, %; 300,000 compounds, 12% hits; in the data active = max response mostly above about 13%, no sharp cut-off; inactive = mostly below about 14%; also: read at 38.3 µM for the half of the compounds with a filed dose; 0% is about no effect
An asterisk follows results filed as active; i = inactive; ? = inconclusive; / = no result given; + = active, no number; [ ] = remark or other dose. Sampled rows, rich in hits. Any-hit rate of the full collection: about 21%. Unless noted, calls follow the shape of the dose curve; as a rule, active = well fitted inhibition curve with a large enough effect; inconclusive = small, poorly fitted or top-dose-only effect, or another doubt; inactive = no such curve, though single readings can be large or run the other way.

SMILES	Pf growth 48h	NS1 function inh	Shiga inhibitor	Pf growth 96h	SARS PLpro yeast	CHX counter
Cc1ccc2c(c1)c1nnc(SCC(=O)Nc3ccc(N(C)C)cc3)nc1n2CC(=O)O	-7%	19%	-2	6%	-2%	6
CCc1nnc(NC(=O)c2ccc(-c3ccc([N+](=O)[O-])cc3Cl)o2)s1	-9%	/	5	-17%	2%	-5
CCOC(=O)Cc1csc(NC(=O)CCCc2ccccc2)n1	0%	-1%	9	-28%	0%	7
O=C(NCc1ccccc1)C1CC(=O)N(c2ccc(OCC(=O)N3CCOCC3)cc2)C1 (stereo not drawn)	8%	1%	-20	44%	2%	-3
CC(C)C(NC(=O)Nc1ccccc1)C(=O)Nc1cccc(S(=O)(=O)N(C)C)c1 (stereo not drawn)	?	13%	-3	-11%	/	-2
O=C(Nc1ccc(C(F)(F)F)cc1)N1CCN(c2ccnc3cc(Cl)ccc23)CC1	1.5µM*	-65%	17	?	-16%	12
COc1ccc(-c2ccc(CNCc3ccccn3)o2)cc1Cl	5%	9%	9	?	3%	13*
CN(CCC(=O)O)C1=Nc2ccc(Cl)cc2C(c2ccccc2)=[N+]([O-])C1	/	-3%	/	/	/	/
COc1ccc(NS(=O)(=O)c2ccc3c(c2)Cc2ccccc2-3)cn1	25%	-105%	-13	56%	-19%	7
O=C1N(Cc2cccc(Cl)c2)C[C@@H]2C[C@@H](c3c[nH]c4ccccc34)N3CCC[C@@]123	?	26%	-3	?	0%	-3
Oc1ccc(C=Nc2ccccc2-c2nc3ccccc3[nH]2)cc1	54%	-20%	92*	?	-51%	70*
[O-]/C(=C(\C(=S)Nc1cccc2ccccc12)[n+]1ccccc1)c1ccc(OC(F)F)cc1	?	/	-5	15µM*	-3%	10
O=C(Cc1c(F)cccc1Cl)N1CCN(S(=O)(=O)c2cccs2)CC1	8%	/	/	1%	-2%	/
CCc1ccccc1NC1=NCC(=O)N1Cc1ccc2c(c1)OCO2	-19%	-12%	-6	4.1µM*	-18%	-3
O=C(NNC(=S)NCC1CCCO1)c1cc(Br)ccc1Cl (stereo not drawn)	?	18%	-7	5%	9%	6
CCn1ccnc1CN1CCN(CCC(C)C)C(CCO)C1 (stereo not drawn)	4%	2%	-17	12µM*	0%	2
CCCCc1ccc(NC(=S)Nc2ccc(Nc3ccc(OC)cc3)cc2)cc1	-9%	?	5	-2%	?	8
Cc1ccc(CN2CCN(Cc3ccncc3)CC2CCO)o1 (stereo not drawn)	10%	2%	-13	?	0%	-3
COc1ccc(/C=C/C(=O)c2cc(Br)ccc2OC(=O)c2ccco2)cc1OC	12µM*	?	10	20%	-6%	10
Fc1cccc(Nc2nc(N3CCOCC3)nc(N3CCOCC3)n2)c1	?	-40%	/	-16%	-1%	-1
CCN(CC)C(=O)C1CCCN(c2ccc([N+](=O)[O-])cc2/C=N/NC(=O)c2ccc([N+](=O)[O-])cc2)C1 (stereo not drawn)	?	5%	-3	?	-3%	-4
CCCC(c1nnnn1Cc1ccco1)N1CCN(C2CCCC2)CC1 (stereo not drawn)	-11%	?	-10	12µM*	6%	-2
COC(=O)c1cccc(NC(=O)CSCc2ccccc2)c1	-7%	-14%	16	?	2%	19*
CCCCc1ccc(NC(=O)OC)cc1	74%	-52%	46*	111%	1%	12
O=C(N/N=C\c1cc(Br)c(Br)o1)c1cncc(Br)c1	6%	3%	-7	-23%	-14%	-3
SMILES	Pf growth 48h	NS1 function inh	Shiga inhibitor	Pf growth 96h	SARS PLpro yeast	CHX counter
N#Cc1cccc(Cn2nnc(-c3ccccc3)n2)c1	6%	-13%	21	/	-3%	13*
C=CCc1cc(F)c(S(=O)(=O)N2CCN(S(=O)(=O)c3ccc4c(c3)OCCO4)CC2)cc1F	/	/	-7	/	/	-2
Cc1cccc(C)c1NC(=O)N1CCN(c2nc3ccccc3s2)CC1	-12%	-4%	24	/	-1%	1
Cc1ccc2cc(CN(CC3CCCO3)C(=S)NCc3ccco3)c(=O)[nH]c2c1 (stereo not drawn)	?	1%	-6	19%	-1%	1
COc1ccc(CCNC(=O)C/C(C)=N/NC(=O)C2CCCCC2)cc1OC	-4%	3%	2	8.3µM*	4%	1
NS(=O)(=O)c1ccc(CCNC2CC(=O)N(CCc3ccccc3)C2=O)cc1 (stereo not drawn)	13%	4%	12	/	2%	-7
CCOCCc1nn2c(=O)cc(CSCC(=O)Nc3ccccc3)nc2s1	?	14%	14	-20%	7%	21*
O=C(CSc1nnc(CNC(=O)c2ccco2)o1)Nc1ccccc1	13%	/	-7	26%	-3%	-6
CC(C)C(=O)NC(c1ccccc1Cl)c1c(O)ccc2ccccc12 (stereo not drawn)	9.3µM*	1%	-14	4.7µM*	1%	-6
OCCC1CN(Cc2ccc3cccc(F)c3n2)CCN1Cc1ccccc1 (stereo not drawn)	-6%	12%	5	?	-4%	-2
COc1ccc(NS(=O)(=O)c2ccc(C(=O)OC(C)C(=O)N3CCOCC3)cc2)cc1 (stereo not drawn)	-4%	-3%	-11	-8%	2%	2
O=C(Nc1ccncc1)c1ccc(NS(=O)(=O)c2cccc(F)c2)cc1	?	9%	-8	?	26%	-4
CCn1cnc2c(Nc3cccc(Cl)c3)nc(C#N)nc21	?	/	/	?	1%	/
CC(C)OC(=O)c1ccc(N2C(=O)C3CC=CCC3C2=O)cc1 (stereo not drawn)	14%	-8%[9.22 µM]	19	/	-4%	20*
CCc1ccc(NC(=O)C2C3/C=C\CCCCC32)cc1 (stereo not drawn)	166%	-3%	+	158%	-4%	37*
COc1ccc(CNC(=S)Nc2ccccc2C)cc1	-9%	-8%	21	/	?	0
COc1ccc(NC(=O)c2ccccc2NC(=O)C2CC=CCC2C(=O)O)cc1 (stereo not drawn)	15%	17%	88*	12%	/	41*
CC(C)C(C)NC(=O)COC(=O)/C=C/c1ccc(S(=O)(=O)N2CCc3ccccc32)cc1 (stereo not drawn)	?	/	-4	?	-1%	0
O=c1oc2ccccc2cc1-c1csc(NN=C2CCCCC2)n1	126%	-11%	81*	i	8%	45*
Cc1cc(C(=O)N/N=C/c2c(C)nn(-c3ccccc3)c2C)c(C)o1	?	-12%	59*	?	-1%	42*
CCC(C)Sc1ccc([C@H]2N[C@@](Cc3ccccc3)(C(=O)OC)[C@H]3C(=O)N(CC)C(=O)[C@@H]23)cc1OC (stereo partly drawn)	3.3µM*	/	/	?	-1%	/
Cc1cc(-c2ccc(N3CCOCC3)cc2)nc2ccccc12	202%	6%	28*	190%	18%	30*
COc1cccc(CN2CCN(C(=O)c3ccco3)CC2)c1	43%	14%	-11	0.83µM*	2%	5
